The results in this text go back to PubChem BioAssay AID602340 (Broad Institute, 2012).

Hit rate of the full screen: of about 330,000 compounds, about 2,600 (0.79%) were called active. Shown is part of a subset that was picked to be rich in actives. Values without a mark were called inactive.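 Rule for the calls: active = mean ATP rescue above about 67%, or every replicate alone reaching that limit (limit read from the data, passing the limit was not always enough); inconclusive = no clear call, values can overlap the other calls; inactive = mean under the limit and some replicate under it.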

A short description of the test: suppressors of statin myotoxicity in C2C12 myotubes, primary screen, cell-based, single point, plate reader (AID 602340).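 Note: myotubes were challenged with 10 µM simvastatin during compound exposure.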 To be noted: C2C12 myotubes + simvastatin, ATP luminescence, 48 h; at 7.49 µM; active compounds read high; scaled: DMSO 0, geranylgeraniol control 100.
In the case of `COCC(=O)N[C@H]1C=C[C@H](CC(=O)N2CCCCC2)O[C@H]1CO`, the rescue of ATP level was 6.62%.
Then `CC(C)NC(=O)N1[C@H](CO)[C@@H]2c3ccccc3N(C(=O)c3ccccc3F)C[C@@H]21`, with 6.22%; and `COc1ccc(C(O)c2nc(-c3ccc4c(c3)OCO4)cs2)cc1` (centres undefined), with 87.4% (active); and `COc1ccc(NC(=O)CCCC(=O)c2ccccc2)cc1`, with 4.33%.
As for `CCCNC(=O)Nc1ccc2c(c1)C(=O)N(C)C[C@@H](OC)[C@@H](C)CN(C)[C@@H](C)CO2`, the rescue of ATP level is 0.886%.
The same measure for `C/C=C/c1ccc([C@@H]2[C@@H](CO)N(C(=O)CC)[C@H]2CN(C)C(=O)C2CC2)cc1`: 7.07%; for `O=C(Nc1ccccc1)N1C[C@@H]2[C@H](c3ccccc31)[C@H](CO)N2C(=O)c1ccccn1`: -4.63%; for `O=C(NCc1ccc(Cl)c(Cl)c1)c1cccnc1`: 106% (active).
The same measure for `C/C(=C\c1ccccc1)C1NC(=O)c2c(sc3c2CCCC3)N1` (centres undefined): -22.3%; for `O=C(NN=Cc1ccccc1O)C(=O)NN=Cc1ccccc1O`: 1.41%; for `CCCC(O)C#Cc1cnc2c(c1)C(=O)N([C@H](C)CO)C[C@H](C)[C@H](CN(C)Cc1ccc(F)cc1)O2` (some centres undefined): -2.92%.
The same measure for `Cn1c(=O)n(C)c2cc(/C=N/NC(=O)c3cccc(Br)c3)ccc21`: 70.7% (active); for `CNC[C@H]1Oc2cc(C#CCOC)ccc2S(=O)(=O)N([C@@H](C)CO)C[C@H]1C`: -7.75%.
On to `Cc1ccc2nc(N3CCN(C(=O)c4ccco4)CC3)sc2c1`, for which the rescue of ATP level is 0.517%.
On to `C[C@@H]1CCCCO[C@@H](CN(C)S(C)(=O)=O)[C@@H](C)CN([C@@H](C)CO)C(=O)c2cc(NS(=O)(=O)c3ccc(Cl)cc3)ccc2O1`, for which the rescue of ATP level is 7.9%.
Then `O=C(C[C@H]1CC[C@H]2[C@@H](COC[C@@H](O)CN2CC2CCOCC2)O1)NCc1ccc(Cl)cc1`, with 7.95%; and `COc1ccc2cc(C(=O)O)n(CC(=O)c3ccccc3)c2c1`, with 107% (active).
Then `CCC(=O)Nc1ccc2nn(-c3ccc(F)cc3)nc2c1`, with -5.86%.
As to `CN(C)c1ccc(/C=N/NC(=O)c2ccc(Cn3cc(Br)cn3)o2)cc1`, the rescue of ATP level was -6.78%.
The same measure for `C[C@@H]1CCCCO[C@H](CN(C)S(C)(=O)=O)[C@@H](C)CN([C@H](C)CO)C(=O)c2cc(NS(=O)(=O)c3ccc(Cl)cc3)ccc2O1`: -21.9%; for `C[C@H](NC(=O)C[C@@H]1CC[C@@H](NC(=O)Cc2ccccn2)[C@@H](CO)O1)c1ccccc1`: 1.25%.
The same measure for `CCOc1ccc(NC(=O)CN(C)C(=O)Cc2sc(C)nc2-c2ccc(F)cc2)cc1OCC`: 8.47%; for `COc1ccccc1CNC(=O)C1CCN(c2nc3ccccc3o2)CC1`: 15.8%; for `COc1ccc(C#Cc2cnc3c(c2)C(=O)N([C@H](C)CO)C[C@@H](C)[C@H](CN(C)C(=O)Nc2cccc(OC)c2)O3)cc1`: 114% (active).
Then `CCc1nc2ccccc2n(CCOCCOCCn2c(=O)c(CC)nc3ccccc32)c1=O`, with 114% (active); and `O=C(NCc1ccco1)C1CCCN(S(=O)(=O)c2cnc[nH]2)C1` (centres undefined), with -4.96%.
`CCC(=O)Nc1ccc2c(c1)C(=O)N(C)C[C@@H](OC)[C@@H](C)CN(Cc1ccccc1F)[C@H](C)CO2`: the rescue of ATP level was 10.8%.
The same measure for `CC(=O)C1=C(O)C(=O)N(c2ccc(S(N)(=O)=O)cc2)C1c1ccccc1F` (centres undefined): 106% (active).
Regarding `COc1ccccc1NC(=O)N1C[C@H]2[C@@H](c3ccccc31)[C@H](CO)N2Cc1ccc2c(c1)OCO2`, the rescue of ATP level was 46.6%.
Then `CS(=O)(=O)Nc1ccc2c(c1)[C@H]1C[C@@H](CC(=O)NCCc3ccccc3)O[C@@H](CO)[C@H]1O2`, with 3.14%.
Then `Cc1nn(C)c(Oc2ccc(Cl)cc2)c1C=O`, with 15.3%; and `COc1ccccc1NC(=O)N1C[C@H](O)COC[C@H]2O[C@H](CC(=O)NCCc3ccccc3)CC[C@@H]21`, with -6.91%; and `CCCS(=O)(=O)N1CCCC(C(=O)NCc2ccco2)C1` (centres undefined), with -3.35%.
The same measure for `COCCn1c(CN2CCC(Cc3ccccc3)CC2)nc2c1c(=O)n(C)c(=O)n2C`: 70.9% (active).
`CC(C)(C)c1cc(C(=O)NCc2cccnc2)ccn1`: the rescue of ATP level is -8.85%.
Then `CCOCCCN1C(=O)C2C(C(=O)Nc3ccc(OCC)cc3)C3C=CC2(O3)C1C(=O)NC1CCCCC1` (centres undefined), with 9.74%; and `CCOc1ccc(Nc2nc(Cc3nnc(SCC(=O)NC4CCCC4)n3C)cs2)cc1`, with 33.9%.
`CCOC(=O)CN1CC23C=CC(O2)C(C(=O)Nc2ccc(F)cc2)C3C1=O` (centres undefined): the rescue of ATP level is 97% (active).
Consider `CNC[C@H]1Oc2ncc(C#Cc3ccccc3F)cc2C(=O)N([C@H](C)CO)C[C@H]1C`, for which the rescue of ATP level was -12.3%.
The same measure for `O=C(C[C@@H]1CC[C@@H]2[C@H](COC[C@H](O)CN2C(=O)Nc2cccc(Cl)c2)O1)NCCCN1CCOCC1`: -20.2%.
The same measure for `O=C(C[C@@H]1CC[C@@H]2[C@H](COC[C@@H](O)CN2S(=O)(=O)c2cccc(Cl)c2)O1)N1CCOCC1`: -7.32%; for `COc1ccc2nc(N3CCN(C(=O)c4ccc([N+](=O)[O-])o4)CC3)sc2c1`: 73.2% (active); for `CO[C@H]1CN(C)C(=O)c2cc(NC(=O)C3CCOCC3)ccc2OC[C@@H](C)N(Cc2cccnc2)C[C@@H]1C`: 11.4%.
As for `OCc1ccc(OCCCOc2cccc3cccnc23)cc1`, the rescue of ATP level is 7.29%.
In the case of `C[C@H]1CN([C@@H](C)CO)C(=O)c2cc(C#CC3CCCC3)cnc2O[C@H]1CN(C)C(=O)c1ccncc1`, the rescue of ATP level is -53.3%.
Then `Cc1c(C(=O)N2CCN(c3ccc(F)cc3)CC2)oc2c1C(=O)CCC2`, with 87.3% (active).
The same measure for `COc1ccc(NC(=O)N(C)C[C@@H]2Oc3c(NC(=O)Nc4cccc5ccccc45)cccc3C(=O)N([C@@H](C)CO)C[C@H]2C)cc1`: 15.2%; for `COc1ccc(S(=O)(=O)N(C)C[C@H]2Oc3c(NC(=O)C4CCOCC4)cccc3C(=O)N([C@@H](C)CO)C[C@@H]2C)cc1`: -29.4%.
`C[C@@H]1CN([C@@H](C)CO)C(=O)Cc2cc(NS(=O)(=O)c3cccs3)ccc2O[C@@H]1CN(C)S(=O)(=O)c1ccc(F)cc1`: the rescue of ATP level was -10.2%.
Then `CC=Cc1ccc2n(c1=O)C[C@H]1[C@H](CO)[C@@H](C(=O)NC3CCCC3)N(Cc3cccnc3)[C@@H]21` (mixture of isomers), with -41.8%; and `Cc1ccc(S(=O)(=O)N(C)CC(=O)NC2CCCC2)cc1`, with 96.1% (active).
The same measure for `COCC(=O)Nc1ccc2c(c1)C(=O)N(C)[C@H]1CC[C@@H](CC(=O)Nc3cn(C)nc3C)O[C@@H]1CO2`: -1.7%.
The same measure for `CCC(=O)Nc1ccc2c(c1)OC[C@H](C)N(CC1CCCCC1)C[C@@H](C)[C@H](OC)CN(C)C2=O`: 13.2%; for `CCn1nnnc1SCC(=O)c1ccc(C)cc1C`: 122% (active); for `O=C(NCc1ccco1)C1CCCN(S(=O)(=O)c2ccccc2)C1` (centres undefined): 133% (active).
Regarding `C[C@H](CO)N1C[C@H](C)[C@H](CN(C)C(=O)c2ccccn2)Oc2ncc(-c3ccccc3F)cc2C1=O`, the rescue of ATP level is 16.4%.
Then `COc1cccc(C(=O)n2ccc(-c3cccs3)n2)c1`, with 132% (active); and `O=C(c1c(F)cccc1Cl)N1CCN(c2ccccn2)CC1`, with -10.5%; and `COc1ccc(NC(=O)CNC(=O)Cc2ccccc2)cc1OC`, with -3.67%.
